From PubChem BioAssay (NCI) come the findings set out here.

About 83,000 compounds went through this panel and 20% of them were active in at least one assay; those are over-represented in the sample as a whole.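 Assay: single dose, 48 h. Readout: percent growth (0 = no net growth; negative = cell death). Active: <10.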 Unmarked numbers belong to inactive results. The source made the active and inactive calls.

Test systems include SR leukemia; RPMI-8226 leukemia; OVCAR-8 ovarian; OVCAR-5 ovarian; OVCAR-4 ovarian; SK-OV-3 ovarian; IGROV1 ovarian; OVCAR-3 ovarian; HS 578T breast; NCI/ADR-RES ovarian.
Common to all, as to test: NCI-60 one-dose screen, 48 h (100 = growth as untreated, 0 = no growth, -100 = all killed)
Details in all cases: 10 µM unless noted

In the case of `CCC1(CC)NC(=O)c2c(c3ccc(Cl)c(Cl)c3n2C)C1C#N` (stereo not given), the growth was 5.94% (active) in the assay on SR leukemia; 88.6% in the assay on RPMI-8226 leukemia; 93.6% in the assay on OVCAR-8 ovarian; 81.4% with OVCAR-5 ovarian; 91.8% in the assay on OVCAR-4 ovarian; 91.7% with SK-OV-3 ovarian. For the same molecule, the growth with IGROV1 ovarian was 74.6%; with OVCAR-3 ovarian it was 94.6%; in the assay with HS 578T breast, 97.1%; in the assay with NCI/ADR-RES ovarian, 91.5%.

Take `CCOC(=O)N1CCc2c(sc3nc4nc[nH]n4c(=O)c23)C1`: the growth in the assay on SR leukemia is 101%; with RPMI-8226 leukemia, 98.2%; with OVCAR-8 ovarian, 103%; in the assay with OVCAR-5 ovarian, 110%; in the assay with OVCAR-4 ovarian, 109%; in the assay on SK-OV-3 ovarian, 96.7%. Besides, the growth in the assay with IGROV1 ovarian was 91.4%; with OVCAR-3 ovarian it was 105%; in the assay on HS 578T breast, 95.8%; in the assay with NCI/ADR-RES ovarian, 97%.

As to `CC1(C)CN(c2cnc(C(=O)Nc3cc(F)cc4cccnc34)cn2)CCN1`, the growth with SR leukemia was 7.28% (active); with RPMI-8226 leukemia it was 75.6%; in the assay with OVCAR-8 ovarian, 96.5%; in the assay on OVCAR-5 ovarian, 86.1%; with OVCAR-4 ovarian, 15%; in the assay on SK-OV-3 ovarian it was 79.5%. For the same molecule, the growth is 36.2% in the assay with IGROV1 ovarian, 10.6% with OVCAR-3 ovarian, 71.6% in the assay on HS 578T breast and 90.9% in the assay on NCI/ADR-RES ovarian.

Regarding `CN1C(=O)N(C)C2NC(N/N=C/c3ccccc3)=NC21` (stereo not given), the growth with SR leukemia was 117%; in the assay with RPMI-8226 leukemia, 138%; with OVCAR-8 ovarian, 102%; with OVCAR-5 ovarian, 98.3%; with OVCAR-4 ovarian it was 103%; in the assay on SK-OV-3 ovarian, 115%. Besides, the growth is 102% in the assay on IGROV1 ovarian, 106% in the assay with OVCAR-3 ovarian, 94.7% in the assay on HS 578T breast and 104% in the assay with NCI/ADR-RES ovarian.

For the molecule `CN1CCN(c2ccc(NC3=C(Cl)C(=O)c4ncccc4C3=O)cc2C#N)CC1`, the growth in the assay with SR leukemia is 3.52% (active); in the assay with RPMI-8226 leukemia it was 37.7%; in the assay with OVCAR-8 ovarian, 26.8%; in the assay with OVCAR-5 ovarian, 73.5%; in the assay with OVCAR-4 ovarian, -97.7% (active); in the assay with SK-OV-3 ovarian it was 86.3%. In addition, the growth in the assay on IGROV1 ovarian was -29.1% (active); with OVCAR-3 ovarian, -63.7% (active); with HS 578T breast it was 61.4%; in the assay on NCI/ADR-RES ovarian, 73.1%.

Regarding `CCOc1ccc(/C=N/Nc2cc(C)nc3ccc(Cl)cc23)cc1`, the growth with SR leukemia is -9.13% (active); in the assay on RPMI-8226 leukemia, -1.34% (active); with OVCAR-8 ovarian, 45.2%; in the assay with OVCAR-5 ovarian it was 79.2%; in the assay with OVCAR-4 ovarian, 56.8%; in the assay with SK-OV-3 ovarian, 84.1%. The growth was 45.4% in the assay on IGROV1 ovarian, -16.3% (active) with OVCAR-3 ovarian, 92.3% in the assay on HS 578T breast and 45.9% in the assay with NCI/ADR-RES ovarian.

`CN(C)C(C(N)=O)c1ccc(Cl)cc1` (stereo not given): the growth in the assay with SR leukemia was 98.5%; in the assay with RPMI-8226 leukemia it was 107%; in the assay on OVCAR-8 ovarian, 101%; in the assay on OVCAR-5 ovarian it was 95.9%; with OVCAR-4 ovarian, 102%; in the assay on SK-OV-3 ovarian, 98.5%. For the same molecule, the growth with IGROV1 ovarian was 103%; in the assay with OVCAR-3 ovarian, 112%; in the assay with HS 578T breast, 103%; with NCI/ADR-RES ovarian, 106%.

`Nc1nc(SN=Nc2ccc(S(N)(=O)=O)cc2)c2[nH]cnc2n1`: the growth with SR leukemia was 5.59% (active); in the assay with RPMI-8226 leukemia it was -15.3% (active); with OVCAR-8 ovarian, 11.2%; in the assay on OVCAR-5 ovarian, 19.4%; in the assay with OVCAR-4 ovarian, 34.7%; in the assay on SK-OV-3 ovarian, 7.11% (active). The growth in the assay on IGROV1 ovarian is 39.8%; in the assay with OVCAR-3 ovarian, -13.7% (active); with HS 578T breast it was 36.5%; with NCI/ADR-RES ovarian, 17.6%.

Turning to `COc1ccc(C2=C(c3ccccc3)c3ccc(OC(C)=O)cc3OC2(C)C)cc1`, the growth was 41.2% in the assay with SR leukemia; 32% in the assay with RPMI-8226 leukemia; 125% with OVCAR-8 ovarian; 85.3% in the assay with OVCAR-5 ovarian; 88.2% in the assay on OVCAR-4 ovarian; 116% in the assay with SK-OV-3 ovarian. For the same molecule, the growth with IGROV1 ovarian is 96.7%; with OVCAR-3 ovarian, 85.1%; with HS 578T breast, 104%; in the assay with NCI/ADR-RES ovarian it was 77.2%.

As to `CC(=O)OCC(=O)[C@@]1(O)CC[C@H]2[C@@H]3CC(=C(Br)Br)C4=CC(=O)CC[C@]4(C)[C@H]3C(=O)C[C@@]21C`, the growth in the assay on SR leukemia was 115%; with RPMI-8226 leukemia it was 87%; in the assay with OVCAR-8 ovarian, 92.9%; in the assay with OVCAR-5 ovarian it was 102%; with OVCAR-4 ovarian, 96.1%; in the assay on SK-OV-3 ovarian it was 72.9%. Also, the growth in the assay on IGROV1 ovarian is 96%; with OVCAR-3 ovarian, 98.6%; in the assay on HS 578T breast, 90.8%; in the assay with NCI/ADR-RES ovarian, 89.5%.

`CC(C)Sc1nc(NN)c(C#N)c(-c2ccccc2)n1`: the growth in the assay with SR leukemia is 109%; with RPMI-8226 leukemia it was 100%; with OVCAR-8 ovarian, 96.6%; in the assay on OVCAR-5 ovarian it was 92.8%; in the assay on OVCAR-4 ovarian, 94.5%; in the assay with SK-OV-3 ovarian it was 108%. In addition, the growth is 86.3% in the assay with IGROV1 ovarian, 100% with OVCAR-3 ovarian, 93.6% in the assay with HS 578T breast and 99.8% with NCI/ADR-RES ovarian.

Consider `CC(=O)N1c2ccccc2NC2=C(C(=O)N(Cc3ccccc3)C2(C)C)C1c1ccco1` (stereo not given), for which the growth in the assay on SR leukemia was 23.3%; in the assay with RPMI-8226 leukemia, 23.4%; in the assay with OVCAR-8 ovarian, 26.1%; in the assay on OVCAR-5 ovarian, 25.9%; with OVCAR-4 ovarian, 48.8%; in the assay on SK-OV-3 ovarian it was 22.7%. Also, the growth is 26.8% in the assay on IGROV1 ovarian, -7.66% (active) in the assay with OVCAR-3 ovarian, 10.7% with HS 578T breast and 82.9% in the assay with NCI/ADR-RES ovarian.

With `C=C(C)[C@@H]1CC[C@]2(C(=O)O)CC[C@]3(C)[C@H](CC[C@@H]4[C@@]5(C)C[C@@H](CC#Cc6ccc(Br)cc6)C(=O)C(C)(C)[C@@H]5CC[C@]43C)[C@@H]12`, the growth was 55.2% with SR leukemia; 33.4% with RPMI-8226 leukemia; 35.6% in the assay with OVCAR-8 ovarian; 73.8% in the assay on OVCAR-5 ovarian; 30.3% in the assay on OVCAR-4 ovarian; 50.5% in the assay on SK-OV-3 ovarian. For the same molecule, the growth in the assay on IGROV1 ovarian was 58.6%; in the assay with OVCAR-3 ovarian, 51.4%; in the assay on HS 578T breast it was 59%; in the assay on NCI/ADR-RES ovarian, 76.4%.
